Laboratory results from PubChem BioAssay AID1851 (National Center for Advancing Translational Sciences (NCATS), 2009).
In all, about 16,000 compounds went through this assay and about 5,700 (36%) were called active. Another 24% or so got no clear call; they are omitted. Some of the results follow. Unmarked numbers belong to inactive results. Calls follow the shape of the dose curve; as a rule, active = well fitted curve in the direction sought with a large enough effect; inconclusive = small, poorly fitted or top-dose-only effect, or effect the other way; inactive = no such curve, though single readings can be large or run the other way.

target: Cytochrome P450 1A2 (Homo sapiens) (UniProt P05177); assay: Cytochrome panel assay with activity outcomes; conditions: recombinant CYP, pro-luciferin dealkylation, luminescence, p450-cyp1a2; series mostly up to 57.1 µM
Sequence (P05177 whole entry, looked up): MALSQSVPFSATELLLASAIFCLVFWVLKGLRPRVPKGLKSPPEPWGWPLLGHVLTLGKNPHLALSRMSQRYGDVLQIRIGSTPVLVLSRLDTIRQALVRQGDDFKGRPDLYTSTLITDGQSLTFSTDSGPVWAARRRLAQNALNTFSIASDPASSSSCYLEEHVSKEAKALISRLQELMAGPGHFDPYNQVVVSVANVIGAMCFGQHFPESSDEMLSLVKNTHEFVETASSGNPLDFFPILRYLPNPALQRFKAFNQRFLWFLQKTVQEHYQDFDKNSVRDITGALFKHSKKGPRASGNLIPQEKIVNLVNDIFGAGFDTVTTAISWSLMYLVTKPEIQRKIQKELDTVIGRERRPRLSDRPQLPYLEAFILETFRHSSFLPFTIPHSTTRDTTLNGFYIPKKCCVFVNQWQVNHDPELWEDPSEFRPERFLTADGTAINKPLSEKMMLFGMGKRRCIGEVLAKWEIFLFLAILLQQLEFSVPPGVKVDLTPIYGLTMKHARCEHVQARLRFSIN
% is scaled to controls: 0 for no effect and ±100 for the full control effect.

Row | Compound | AC50 | activity, negative = inhibition
1 | Cc1nc2c(n1C1CCCCC1)C(=O)c1ccccc1C2=O | 6.31 µM (active) | –
2 | CCc1nc(SCC(=O)NCCc2ccccc2)c2oc3ccccc3c2n1 | 1.58 µM (active) | –
3 | Cc1cc(NC(=O)CN2C(=O)NC(C)(c3ccc(OC(F)F)cc3)C2=O)no1 (stereo not drawn) | inactive | –
4 | Cc1cccc(C)c1OC[C@@H](N)C(C)C | 12.6 µM (active) | –
5 | CCCC[C@@H]1C[C@H]1C(NC(=O)Cc1ccccc1)c1ccc(-c2ccccc2)cc1 (stereo partly drawn) | inactive | –
6 | COc1ccccc1CN(Cc1cc2cc3c(cc2[nH]c1=O)OCCO3)Cc1nnnn1Cc1ccco1 | 17.8 µM (active) | –
7 | Nc1cc(N)nc(SCC(=O)c2ccccc2)n1 | inactive | –
8 | Cc1ccccc1-c1nc(Nc2ccncc2)c2ccccc2n1 | 0.794 µM (active) | –
9 | C[C@]1(C2CCCC2)Cc2cc(OCC(=O)O)c(Cl)c(Cl)c2C1=O | inactive | –
10 | Nc1cc(Cl)nc(N/N=C/c2ccccc2[N+](=O)[O-])n1 | 2 µM (active) | –
11 | Cc1ccc(S(=O)(=O)Nc2ccc(=O)n(Cc3ccc(Cl)c(Cl)c3)c2)cc1 | 25.1 µM (active) | –
12 | Cc1noc(C)c1C(=O)N1CCC[C@@]2(CCN(C(=O)NC(C)C)C2)C1 | inactive | –
13 | Cc1c(OCC(F)(F)F)ccnc1CSc1nc2ccccc2[nH]1 | 3.55 µM (active) | –
14 | O=C(Cn1c(SCC(=O)N2CCc3ccccc3C2)nc2ccccc21)NC1CCCC1 | inactive | –
15 | COC(=O)N1CCC2(CCN(C(=O)Nc3ccccc3)CC2)CC1 | inactive | –
16 | C[C@H](NCCc1ccc(O)cc1)[C@@H](O)c1ccc(O)cc1 | inactive | –
17 | CCOC(=O)C1CCCN(C(=O)/C=C/c2cccc([N+](=O)[O-])c2)C1 (stereo not drawn) | 11.2 µM (active) | –
18 | COCCn1c(=O)c(-c2ccccc2)nc2cnc(Oc3ccc(OC)cc3)nc21 | 1.26 µM (active) | –
19 | O=C(O)c1ccc(S(=O)(=O)N=Nc2c(O)[nH]c3ccccc23)cc1 | – | -11.7% [at 11.4 µM]
20 | COc1ccccc1C(=O)NN1C(=O)C2C3C=CC(O3)C2C1=O (stereo not drawn) | inactive | –
21 | Cn1c(CN2CCCCC2)nc2cc(NC(=O)c3ccc(Cl)cc3)ccc21 | inactive | –
22 | O=C(CN1C(=O)c2ccccc2C1=O)NC1(C(=O)O)CCCC1 | – | -2.12% [at 2.29 µM]
23 | COC(=O)N1CCC2(CC1)CN(C(=O)Nc1cccc(F)c1)C2 | inactive | –
24 | NNC(=O)[C@@H](O)[C@H](O)[C@H](O)CO | – | -0.774% [at 11.4 µM]
25 | CCOc1c(OC(C)=O)ccc(/C=C2\N=C(SCC)SC2=O)c1[N+](=O)[O-] | 0.631 µM (active) | –

Row | Compound | AC50 | activity, negative = inhibition
26 | COc1ccc(-c2nc(-c3ccccc3)c(-c3cc([N+](=O)[O-])ccc3C)[nH]2)cc1O | 14.1 µM (active) | –
27 | Nc1nc(-c2ccccc2)c(-c2ccccc2)c(-c2nc(N)nc(-c3ccccc3)c2-c2ccccc2)n1 | – | -4.5% [at 11.4 µM]
28 | Cc1ccc(NC(=O)CN2C(=O)S/C(=C\c3cccn3C)C2=O)cc1 | inactive | –
29 | Cc1c(Cl)c([N+](=O)[O-])nn1CC(=O)Nc1c(C)n(C)n(-c2ccccc2)c1=O | inactive | –
30 | Cc1cccc(CNc2ccnc(-c3ccc(C(=O)N(C)C)cc3)n2)c1 | 25.1 µM (active) | –
31 | Cc1cc(C)n(-c2cc(N3CCN(S(=O)(=O)c4ccc(C)c(C)c4)CC3)ccc2[N+](=O)[O-])n1 | inactive | –
32 | O=c1c(-c2ccc(Cl)cc2)nc2cnc(N3CCOCC3)nc2n1C[C@H]1CCCO1 | 2 µM (active) | –
33 | CCOc1ccc2nc(C)cc(Nc3ccc4c(c3)OCCO4)c2c1 | 4.47 µM (active) | –
34 | CN(C)c1ncc2ncc(=O)n(C)c2n1 | 6.31 µM (active) | –
35 | O=C(CCNC(=O)Cn1ccc2ccccc2c1=O)NCCCN1CCN(c2ccc(F)cc2)CC1 | inactive | –
36 | COc1ncnc(NS(=O)(=O)c2ccc(N)cc2)c1OC | inactive | –
37 | CN1CCCC1CCNC1C2CC3CC(C2)CC1C3 (stereo not drawn) | inactive | –
38 | O=C1[C@H]2[C@H]3[C@H](O)[C@H](O)C/C(=N/OCc4ccccc4)[C@@H]3CC[C@@H]2C(=O)N1C[C@@H]1CCCO1 | – | 1.8% [at 11.4 µM]
39 | COc1ccc(N(CC(=O)NCc2cccc(OC)c2)S(=O)(=O)c2c(C)noc2C)cc1 | inactive | –
40 | CSc1nsc(SC)c1NC(=O)OCC1CCCO1 (stereo not drawn) | 20 µM (active) | –
41 | CCCCCCN1Cc2ccccc2C1 | 12.6 µM (active) | –
42 | CN(C)c1ncc2nc(-c3ccccc3)c(=O)n(CCC#N)c2n1 | 1.58 µM (active) | –
43 | Cc1cccc(C)c1NC(=O)CS(=O)CC(=O)NCCCc1ccccc1 (stereo not drawn) | inactive | –
44 | CCOC(=O)c1c(C)c(C)n2c1NC(=O)C2 | 2 µM (active) | –
45 | CCNc1ncc2nc(-c3cccs3)c(=O)n(CCC#N)c2n1 | 3.16 µM (active) | –
46 | Cn1c(=O)c(-c2ccccc2)nc2cnc(Nc3ccccc3)nc21 | 15.8 µM (active) | –
47 | Cc1ccc(C(=O)N/N=C\c2ccc[nH]2)cc1[N+](=O)[O-] | 1.78 µM (active) | –
48 | Cc1ccc(C(=O)/C=C2\NCC(C)NC2=O)cc1 (stereo not drawn) | 15.8 µM (active) | –
49 | CCN1CCN(S(=O)(=O)c2ccc(Cl)c(C(=O)Nc3nnc(CC(C)C)s3)c2)CC1 | inactive | –
50 | O=C(CN1C(=O)NC2(CCCCCC2)C1=O)N1CCN(S(=O)(=O)c2ccc(Cl)cc2)CC1 | inactive | –

Row | Compound | AC50 | activity, negative = inhibition
51 | COCCn1c(=O)c(-c2ccccc2)nc2cnc(N(C)C)nc21 | 3.16 µM (active) | –
52 | O=c1cnc2cnc(N3CCOCC3)nc2n1Cc1cccs1 | 2.51 µM (active) | –
53 | O=C1C=C(NCC2CCCO2)C2(CCCCC2)O1 (stereo not drawn) | inactive | –
54 | C/C(=N\O)c1ccc2[nH]ccc2c1 | 4.47 µM (active) | –
55 | C=C1CCO[C@@]2([C@H](O)[C@@](C)(O)CO)NC(=O)[C@]1(O)NC2=O | – | -3.99% [at 2.29 µM]
56 | Cc1cccc(N2CCN(CC(=O)Nc3ccc(-n4cnnn4)cc3)CC2)c1C | inactive | –
57 | CS(=O)(=O)N1CCC2(CC1)CN(C(=O)Nc1ccccc1)C2 | inactive | –
58 | Cn1c(/C=N/NC(=O)c2ccccc2Br)nc2ccccc21 | 2.51 µM (active) | –
59 | CCCN(CCC)C(=O)[C@@H](CCC(=O)O)NC(=O)c1ccccc1 | inactive | –
60 | CCC(C)[C@H](NC(=O)NC1CCN(Cc2ccccc2)CC1)C(=O)OC (stereo partly drawn) | inactive | –
61 | C=CCSc1nnc(-c2cc3c(-c4ccccc4)nn(C)c3s2)n1C | 0.282 µM (active) | –
62 | CC1=C(CC(=O)O)c2cc(F)ccc2/C1=C\c1ccc(S(C)(=O)=O)cc1 | 12.6 µM (active) | –
63 | COc1ncc2ncc(=O)n(Cc3ccc(F)cc3)c2n1 | 12.6 µM (active) | –
64 | CCn1c(=O)c2c(nc3n2CCS3)n(C)c1=O | inactive | –
65 | COc1cc(/C=N/NC(=O)c2cccc([N+](=O)[O-])c2)ccc1OCc1ccc(C)cc1 | inactive | –
66 | CN(C)CCCn1c2ccccc2c2cnccc21 | – | -20% [at 2.29 µM]
67 | CC1=CC(C)(C)NC(=S)N1c1cccc(C)c1 | inactive | –
68 | O=S(=O)(O)c1ccc(-c2nnc(-c3ccccn3)nc2-c2ccc(S(=O)(=O)O)o2)o1 | – | -8.46% [at 11.4 µM]
69 | COc1ccc(CCNC(=O)CCN2C(=O)C(C)Oc3ccc(C)cc32)cc1OC (stereo not drawn) | inactive | –
70 | O=c1c(-c2cccs2)nc2cncnc2n1-c1ccccc1 | 12.6 µM (active) | –
71 | COc1ccc(C(C(=O)NC2CCCC2)N(C(=O)c2snc(-c3ccc(F)cc3)c2N)c2ccc(F)cc2)cc1 (stereo not drawn) | inactive | –
72 | CC(=O)Nc1cc(S(=O)(=O)Nc2ccccc2)c(C)cc1C | inactive | –
73 | COc1ccccc1CCn1c(=O)c(-c2cccc(Cl)c2)nc2cncnc21 | 0.316 µM (active) | –
74 | O[C@@](CCN1CCCCC1)(c1ccccc1)C1CCCCC1 | inactive | –
75 | O=C(Nc1ccccc1N1CCN(C(=O)c2ccccc2)CC1)c1cc(Br)ccc1Cl | inactive | –

Row | Compound | AC50 | activity, negative = inhibition
76 | CC(=O)N1CCC[C@@]2(CCN(c3ccncc3)C2)C1 | inactive | –
77 | O=C1C=C(NCCc2cc(Br)c(O)c(Br)c2)C(=O)c2ncccc21 | 3.16 µM (active) | –
78 | Nc1ccc(S(=O)(=O)Nc2cnc3ccccc3n2)cc1 | inactive | –
79 | O=C(c1ccc(Oc2ccc(C(F)(F)F)cn2)cc1)N1CCN(c2ccccc2)CC1 | inactive | –
80 | O=[N+]([O-])c1cc(F)c(N2CCOCC2)cc1N1CCCCC1 | 1.26 µM (active) | –
81 | CC(C/C=N/NC(=O)COc1cc(Cl)ccc1Cl)c1ccccc1 (stereo not drawn) | 0.562 µM (active) | –
82 | CCCCC(=O)Nc1nnc(SCC(=O)NC2CCCC2)s1 | inactive | –
83 | Cc1ccccc1S(=O)(=O)O[C@@H]1NS(=O)(=O)c2ccccc21 | – | 13.5% [at 2.29 µM]
84 | CCc1cccc2c(C=C(C#N)C#N)cn(CC(=O)N3CCCC3)c12 | inactive | –
85 | O=C(CCNS(=O)(=O)c1ccc2c(c1)CCC(=O)N2)NCc1ccc2c(c1)OCO2 | inactive | –
86 | CC(C)(C)c1ccccc1OCCN1CCCC1 | 15.8 µM (active) | –
87 | COc1cccc(-c2nccc(NCc3cnc(C)cn3)n2)c1 | 0.501 µM (active) | –
88 | COCCNc1nc(SCc2ccccc2)nc2sc3c(c12)CCC3 | 1 µM (active) | –
89 | Cc1sc(NC(=O)c2ccco2)c(C(c2cccnc2)N2CCN(C)CC2)c1C (stereo not drawn) | inactive | –
90 | Cc1ccc2c(c1)N(CC(=O)NC1CCC(C)CC1)C(=O)CO2 (stereo not drawn) | inactive | –
91 | c1ccc(-c2nnc(SCc3nc4ccccc4[nH]3)n2Cc2ccco2)cc1 | 14.1 µM (active) | –
92 | Cc1cccn2c(/C=N/OCc3ccc(F)cc3)c(-c3ccc(Cl)cc3)nc12 | 2 µM (active) | –
93 | CC[C@@H](c1ccccc1)n1c(=O)n2n(c1=O)[C@H]1[C@H](O)[C@H]3O[C@@H]3/C(=N/OC/C=C(\C)CCC=C(C)C)[C@@H]1CC2 | – | -18.9% [at 11.4 µM]
94 | OCCNc1nc(SCc2ccccc2)nc2sc3c(c12)CCC3 | 1 µM (active) | –
95 | CC(C)NC(=O)N1CCC2(CC1)CCN(C(=O)c1ccco1)CC2 | inactive | –
96 | O=S(=O)(c1ccccc1)N1N=C(c2cccs2)CC1c1ccc(Br)cc1 (stereo not drawn) | inactive | –
97 | Cc1ccc(S(=O)(=O)N[C@@H]2COC(=O)C/C=C\[C@H](C)COC(=O)N[C@@H](C)C(=O)C/C=C\[C@H]2C)cc1 | – | -0.145% [at 11.4 µM]
98 | Cn1c(=O)c2c3c(sc2n2cnnc12)CCC3 | 8.91 µM (active) | –
